PNC inhibitor: perinucleolar compartment assembly inhibition; PC3M PTB-GFP, PNC prevalence imaging, 16 h; stronger effect = lower value; activity change (PNC), negative = inhibition, % at 10 µM; hit rate 3.1% among 140,000; AID 2417;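 active means readout at or below -70, meaning at least 70% loss of cells showing the perinucleolar compartment, a nuclear body marking cancer cells; inconclusive means readout between -30 and a set limit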
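Read-out is percentage of cells bearing a perinucleolar compartment, from automated 20x imaging of fixed, Hoechst-stained PC3M PTB-GFP cells. Cells were seeded 4 h, then exposed 16 h to compound (23 nl of library stock) in duplicate plates.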
ALOX15B inhib: blocks human 15-lipoxygenase 2 activity | O15296 | hit rate 0.56% among 110,000 | AID 881 | Potency, µM (series often up to 57.1 µM), actives largely listed as inhibitors | purified 15hLO-2, xylenol orange hydroperoxide absorbance; further: nearly all actives have a fitted effect of over 60% in size
Target sequence (O15296 whole entry, looked up): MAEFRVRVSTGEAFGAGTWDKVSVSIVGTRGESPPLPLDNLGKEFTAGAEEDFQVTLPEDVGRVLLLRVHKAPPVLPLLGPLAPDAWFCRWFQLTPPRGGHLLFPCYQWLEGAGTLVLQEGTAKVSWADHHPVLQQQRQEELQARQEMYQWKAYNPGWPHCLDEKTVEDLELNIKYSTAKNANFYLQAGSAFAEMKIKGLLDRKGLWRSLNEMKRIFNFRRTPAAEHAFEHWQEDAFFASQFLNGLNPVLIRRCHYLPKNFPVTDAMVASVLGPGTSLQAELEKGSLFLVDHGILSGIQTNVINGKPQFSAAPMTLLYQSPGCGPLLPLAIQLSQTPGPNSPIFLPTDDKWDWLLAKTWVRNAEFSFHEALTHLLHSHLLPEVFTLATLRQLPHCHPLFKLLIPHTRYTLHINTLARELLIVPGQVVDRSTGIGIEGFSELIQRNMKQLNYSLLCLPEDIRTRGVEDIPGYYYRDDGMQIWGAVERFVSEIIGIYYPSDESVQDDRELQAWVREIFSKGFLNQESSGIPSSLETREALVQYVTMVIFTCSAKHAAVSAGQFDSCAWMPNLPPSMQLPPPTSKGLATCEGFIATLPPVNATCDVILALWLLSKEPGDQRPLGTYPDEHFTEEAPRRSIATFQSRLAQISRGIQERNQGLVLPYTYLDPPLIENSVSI
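Purified human 15hLO-2 (50 nM) preincubated 15 min with compound, then 45 uM arachidonic acid for 90 min at RT in 25 mM Hepes pH 7.5, 0.01% Triton X-100. Hydroperoxide detected by Fe-xylenol orange; 573/405 nm absorbance ratio.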
ALOX12 inhib: inhibitors of human 12-lipoxygenase (ALOX12) | P18054 | purified 12-hLO, xylenol orange hydroperoxide absorbance | Potency, µM (top dose mostly 57.1 µM), hits mostly inhibitors | hit rate 0.12% among 150,000 | AID 1452; further: nearly all actives have a fitted effect of over 55% in size
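Hydroperoxide output read as Fe(III)-xylenol orange absorbance, 573-to-405 nm ratio, after 30 min reaction with 40 uM arachidonic acid. Enzyme: 150 nM purified human 12hLO, 15 min compound preincubation; 25 mM Hepes pH 7.0, room temperature.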
Large screens that a line does not name were inactive. A selection: hits, their analogues and other compounds. The true share with any hit is near 3.1%. Unless noted, the call rests on the fitted dose curve; in most records, active means well fitted curve in the direction sought with a large enough effect; inconclusive means small, poorly fitted or top-dose-only effect, or another doubt; inactive means no such curve, though single readings can be large; an effect the other way counts as inactive or inconclusive.

CC(=O)Nc1ccc(NC(=O)c2ccc(NS(=O)(=O)c3cc(C(C)(C)C)cc(C)c3C)cc2)cc1	PNC inhibitor -89 (no result: ALOX15B inhib)
O=C(CN(C1CCCCC1)S(=O)(=O)c1ccc(Cl)cc1)NCc1ccncc1	PNC inhibitor -100.0
CC1=C(C)/C(=N\OS(=O)(=O)c2ccc(C)cc2)C=CC1=O	PNC inhibitor inconclusive (no result: ALOX15B inhib)
COC(=O)c1c(C)oc2ccc(OC(=O)c3cccs3)cc12	none
COC(=O)C(CC(=O)c1ccc(Cl)cc1)c1ccc(C)cc1 (centres undefined)	PNC inhibitor -100.0 (no result: ALOX15B inhib)
COC1C(O)C(CO)OC1n1cnc2c(=O)[nH]c(N)nc21 (centres undefined)	none (no result: PNC inhibitor)
Cc1nnc(NC(=O)C2CCCCC2)s1	none
CC(=O)Nc1cc(C(=O)NCc2ccco2)ccc1Sc1ccc(Cl)cc1	PNC inhibitor -103 (no result: ALOX15B inhib)
CCC/C=C(\CCC)C(NS(=O)(=O)c1ccc(-c2ccccc2)cc1)c1ccc(C(=O)OC)cc1 (centres undefined)	none (no result: PNC inhibitor)
CN1/C(=C\C(=O)Nc2ccc(F)cc2)C(C)(C)c2ccccc21	none (no result: ALOX15B inhib)
OCCN[C@@H]1c2cc(Cl)ccc2-c2c(Cl)cc(Cl)cc21	none (no result: PNC inhibitor)
CNC(=S)N1N=C(c2ccc(Br)cc2)CC1c1ccc(OC)cc1 (centres undefined)	PNC inhibitor -121.5, ALOX12 inhib inconclusive (no result: ALOX15B inhib)
OC1CCC2Cc3ccccc3N=C12 (centres undefined)	none (no result: PNC inhibitor)
Fc1ccccc1CSc1nnc(-c2cnccn2)n1Cc1ccco1	PNC inhibitor -100.0 (no result: ALOX15B inhib)
N#Cc1c(/N=C/c2ccc(Br)s2)sc2c1CCC2	PNC inhibitor -100 (no result: ALOX15B inhib)
O=C(NCCNC(=O)c1ccc(Br)o1)c1ccc(Br)o1	none
CC(c1ccc(C(C)(C)C)cc1)S(=O)CC(O)CO (centres undefined)	PNC inhibitor -112 (no result: ALOX15B inhib)
CCOc1ccccc1NC(=O)CSc1nnc(-c2ccccn2)n1Cc1ccco1	PNC inhibitor -82
O=S(=O)(NCCCc1ccccc1)c1ccccc1	none
O=C(CSc1nnc(-c2ccco2)n1Cc1ccccc1)NCc1ccccc1	none (no result: ALOX15B inhib)
Clc1ccccc1-c1ccc(/C=N/n2cnnc2)o1	none
Cc1ccc(C)o1	none (no result: PNC inhibitor)
Cc1cc2c(N)cccc2nn1	none
Cc1cnc(CNc2ccnc(-c3cccc(C#N)c3)n2)cn1	none (no result: PNC inhibitor, ALOX12 inhib)
CN(C)C(=O)c1ccc(-c2nccc(-n3ccnc3)n2)cc1	none (no result: PNC inhibitor, ALOX12 inhib)
N#Cc1nc(-c2ccco2)oc1NCc1ccc(F)cc1	PNC inhibitor -82
CC(C)(C)OC(=O)N1CC=C2C(C#N)=C(N)C(C#N)(C#N)[C@H](c3cccnc3)[C@H]2C1	PNC inhibitor inconclusive
CSc1nnc2c3ccccc3n(Cc3ccccc3)c2n1	PNC inhibitor inconclusive
CC1(C)S[C@@H]2[C@H](NC(=O)[C@@H](N)c3ccc(O)cc3)C(=O)N2[C@H]1C(=O)O	none (no result: PNC inhibitor)
CN(C)c1ccc(-c2cncnc2Nc2ccc(F)cc2)cc1	none (no result: PNC inhibitor, ALOX12 inhib)
Cn1c(NCc2ccccc2)cc(=O)n(C)c1=O	PNC inhibitor inconclusive
CC(/C=N/NC(=O)c1n[nH]c2c1CCC2)=C\c1ccccc1	PNC inhibitor inconclusive
COC(=O)C(C)NC(=O)C(C)NC(=O)OCc1ccccc1 (centres undefined)	none
CNC(=O)[C@@H]1O[C@@H](n2cnc3c(NCc4cccc(I)c4)ncnc32)[C@H](O)[C@@H]1O	none (no result: PNC inhibitor)
CC(=O)Nc1ccc(S(=O)(=O)N2CCc3nc(-c4ccccc4)c4c(c3C2)CO[C@@H](C)C4)cc1	none (no result: PNC inhibitor, ALOX15B inhib)
CCCC1(C(=O)OC)C=C2C(=C(C(C)C)C(=O)C2C)CN1 (centres undefined)	none (no result: PNC inhibitor)
CCN(CC)S(=O)(=O)c1ccc(N2CCOCC2)c(NC(=O)C2CCCC2)c1	none (no result: ALOX15B inhib)
CON	none (no result: PNC inhibitor)
O=C(O)c1cc(-c2ccncc2)nc2ccccc12	none (no result: PNC inhibitor)
CN(C)CCN1C(=O)C(O)=C(C(=O)c2cc3ccccc3o2)C1c1ccccn1 (centres undefined)	PNC inhibitor inconclusive
Nc1c(N=Nc2ccc(-c3ccc(N=Nc4cc(S(=O)(=O)O)c5ccccc5c4N)cc3)cc2)cc(S(=O)(=O)O)c2ccccc12	ALOX15B inhib 3.2µM, ALOX12 inhib inconclusive (no result: PNC inhibitor)
CC(Nc1oc(-c2ccco2)nc1C#N)c1ccccc1 (centres undefined)	none (no result: ALOX15B inhib)
COc1cc(/C=N/NC(N)=O)c(Br)cc1OCC(=O)Nc1ccccc1C	none
O=C(N/C(=C/c1ccco1)C(=O)N1CCCC1)c1cccs1	PNC inhibitor -106 (no result: ALOX15B inhib)
CCCCNC(=O)CSc1nc2ccccc2n1S(=O)(=O)c1ccc(Cl)cc1	PNC inhibitor -119.3 (no result: ALOX15B inhib)
CN1[C@@H]2CC[C@H]1CC(OC(=O)c1c[nH]c3ccccc13)C2 (some centres undefined)	none (no result: PNC inhibitor)

Assay outcomes as filed in PubChem BioAssay.
